{"source": "paper PMC7862700", "about": "“An all-to-all approach to the identification of sequence-specific readers for epigenetic DNA modifications on cytosine”", "assay_in_all_cases": "DAPPL (digital affinity profiling via proximity ligation, sequencing); 10 mM Tris-HCl pH 7.5, 50 mM NaCl, 1 mM DTT, 4% glycerol, room temperature, 30 min; GST-TFs on glutathione beads, 16-mer random dsDNA library, 0.1% formaldehyde crosslink after washing; high values mean tight binding", "conditions_in_all_cases": "protein: recombinant; tags: N-terminal GST; dsDNA, one strand shown", "key": {"FLI1": {"target": "T1, FLI1 (Homo sapiens, UniProt Q01543 1-452)", "T1 sequence": "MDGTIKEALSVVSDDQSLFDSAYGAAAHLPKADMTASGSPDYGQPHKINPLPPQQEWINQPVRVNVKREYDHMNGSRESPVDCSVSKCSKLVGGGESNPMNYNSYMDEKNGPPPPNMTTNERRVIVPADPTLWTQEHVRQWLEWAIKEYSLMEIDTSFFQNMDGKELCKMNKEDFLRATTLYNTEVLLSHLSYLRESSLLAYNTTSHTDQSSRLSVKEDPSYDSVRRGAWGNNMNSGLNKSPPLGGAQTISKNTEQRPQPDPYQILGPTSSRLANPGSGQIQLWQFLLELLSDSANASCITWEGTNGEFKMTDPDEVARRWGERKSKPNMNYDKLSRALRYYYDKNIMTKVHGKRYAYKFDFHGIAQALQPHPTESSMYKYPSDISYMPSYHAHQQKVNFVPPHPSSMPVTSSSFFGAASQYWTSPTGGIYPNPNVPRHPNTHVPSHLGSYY", "how_it_was_run": "(§1)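 Pools of DNA-barcoded human transcription factors, expressed in yeast as GST fusions on glutathione beads and combined with a tag-only sample, were incubated with 200 nmole of a 16-mer random double-stranded DNA library. Incubation took 30 min at room temperature in Tris/NaCl/DTT/glycerol buffer and was followed by washing, 0.1% formaldehyde crosslinking, proximity ligation (BsaI/T4 ligase, 1 h, 37 °C), PCR amplification and sequencing on an Illumina NextSeq500. Binding signal is the ratio of a hexamer's read frequency for a factor to its frequency for the tag-only sample.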"}, "ELK1": {"target": "T2, ELK1 (Homo sapiens, UniProt P19419 1-428)", "T2 sequence": "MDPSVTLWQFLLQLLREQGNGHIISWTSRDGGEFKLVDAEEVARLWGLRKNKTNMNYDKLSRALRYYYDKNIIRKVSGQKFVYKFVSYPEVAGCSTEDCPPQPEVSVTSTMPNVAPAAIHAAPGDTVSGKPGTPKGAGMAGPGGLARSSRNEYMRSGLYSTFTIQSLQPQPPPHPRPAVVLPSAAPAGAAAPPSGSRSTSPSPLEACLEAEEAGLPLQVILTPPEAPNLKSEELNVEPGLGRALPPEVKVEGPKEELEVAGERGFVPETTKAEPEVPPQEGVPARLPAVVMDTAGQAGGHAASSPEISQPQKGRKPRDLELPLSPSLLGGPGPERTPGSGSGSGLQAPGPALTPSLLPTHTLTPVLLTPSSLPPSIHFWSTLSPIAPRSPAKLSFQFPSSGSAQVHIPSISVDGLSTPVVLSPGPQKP", "how_it_was_run": "as §1"}, "GABPA": {"target": "T3, GABPA (Homo sapiens, UniProt Q06546 1-454)", "T3 sequence": "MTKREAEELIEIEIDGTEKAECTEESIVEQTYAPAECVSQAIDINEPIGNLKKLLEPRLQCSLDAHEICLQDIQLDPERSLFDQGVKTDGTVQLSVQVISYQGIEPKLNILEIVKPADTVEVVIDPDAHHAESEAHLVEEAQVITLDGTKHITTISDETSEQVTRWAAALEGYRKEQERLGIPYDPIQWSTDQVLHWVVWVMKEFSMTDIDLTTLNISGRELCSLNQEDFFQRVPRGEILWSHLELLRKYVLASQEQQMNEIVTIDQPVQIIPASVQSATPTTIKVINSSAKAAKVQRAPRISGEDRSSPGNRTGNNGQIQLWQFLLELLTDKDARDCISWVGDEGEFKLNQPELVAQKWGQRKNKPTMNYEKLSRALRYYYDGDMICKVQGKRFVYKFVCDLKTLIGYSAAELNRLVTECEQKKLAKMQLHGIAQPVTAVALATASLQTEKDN", "how_it_was_run": "as §1"}, "ERG": {"target": "T4, ERG (Homo sapiens, UniProt P11308 1-479)", "T4 sequence": "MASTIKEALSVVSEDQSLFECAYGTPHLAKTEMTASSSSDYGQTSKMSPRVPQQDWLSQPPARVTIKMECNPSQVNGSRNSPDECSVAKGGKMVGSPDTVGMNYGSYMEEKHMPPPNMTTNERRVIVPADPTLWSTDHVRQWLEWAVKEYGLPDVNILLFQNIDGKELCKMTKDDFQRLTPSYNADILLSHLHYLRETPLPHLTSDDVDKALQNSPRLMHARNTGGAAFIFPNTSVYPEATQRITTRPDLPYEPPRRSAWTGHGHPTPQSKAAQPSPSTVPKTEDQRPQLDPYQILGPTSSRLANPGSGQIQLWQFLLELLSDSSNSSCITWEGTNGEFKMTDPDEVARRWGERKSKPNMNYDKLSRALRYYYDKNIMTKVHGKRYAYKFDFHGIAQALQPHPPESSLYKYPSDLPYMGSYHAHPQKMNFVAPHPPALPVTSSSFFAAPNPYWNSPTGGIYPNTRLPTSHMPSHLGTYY", "how_it_was_run": "as §1"}, "ELF1": {"target": "ELF1 (Homo sapiens, UniProt P32519 1-619)", "sequence (P32519 whole entry)": "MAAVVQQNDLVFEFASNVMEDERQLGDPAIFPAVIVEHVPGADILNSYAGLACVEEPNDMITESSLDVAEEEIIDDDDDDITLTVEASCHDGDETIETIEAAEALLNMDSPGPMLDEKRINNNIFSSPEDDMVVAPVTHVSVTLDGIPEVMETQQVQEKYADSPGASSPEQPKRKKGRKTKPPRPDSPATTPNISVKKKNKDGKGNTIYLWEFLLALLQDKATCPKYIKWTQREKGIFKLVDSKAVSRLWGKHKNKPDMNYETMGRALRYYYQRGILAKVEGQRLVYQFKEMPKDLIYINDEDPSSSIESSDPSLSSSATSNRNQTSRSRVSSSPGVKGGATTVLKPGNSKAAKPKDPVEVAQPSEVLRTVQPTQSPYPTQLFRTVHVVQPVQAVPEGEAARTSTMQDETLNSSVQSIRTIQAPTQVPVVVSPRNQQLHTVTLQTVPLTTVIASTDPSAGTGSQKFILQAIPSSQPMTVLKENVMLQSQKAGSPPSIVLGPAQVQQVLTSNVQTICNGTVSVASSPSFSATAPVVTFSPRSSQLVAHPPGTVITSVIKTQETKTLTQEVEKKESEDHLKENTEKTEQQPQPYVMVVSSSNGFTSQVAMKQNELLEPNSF", "how_it_was_run": "as §1"}, "EHF": {"target": "T5, EHF (Homo sapiens, UniProt Q9NZC4 1-300)", "T5 sequence": "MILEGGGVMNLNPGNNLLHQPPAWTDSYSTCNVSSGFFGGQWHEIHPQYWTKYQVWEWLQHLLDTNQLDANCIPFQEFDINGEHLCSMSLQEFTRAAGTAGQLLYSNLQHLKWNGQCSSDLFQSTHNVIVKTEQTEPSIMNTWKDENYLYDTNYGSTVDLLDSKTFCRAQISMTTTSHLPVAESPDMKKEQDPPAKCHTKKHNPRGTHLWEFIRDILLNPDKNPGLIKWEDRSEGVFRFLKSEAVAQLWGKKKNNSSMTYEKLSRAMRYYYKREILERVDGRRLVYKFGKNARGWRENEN", "how_it_was_run": "as §1"}, "SPI1": {"target": "SPI1 (Homo sapiens, UniProt P17947 1-270)", "how_it_was_run": "as §1"}, "SPIB": {"target": "SPIB (Homo sapiens, UniProt Q01892 1-262)", "sequence (Q01892 whole entry)": "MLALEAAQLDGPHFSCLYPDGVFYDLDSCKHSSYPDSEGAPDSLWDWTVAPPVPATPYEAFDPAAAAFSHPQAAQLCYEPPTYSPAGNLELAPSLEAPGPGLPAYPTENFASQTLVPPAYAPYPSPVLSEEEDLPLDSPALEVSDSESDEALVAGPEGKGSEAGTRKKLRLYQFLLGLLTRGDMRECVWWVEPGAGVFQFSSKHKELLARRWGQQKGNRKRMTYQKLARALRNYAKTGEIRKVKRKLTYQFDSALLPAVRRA", "how_it_was_run": "as §1"}, "ELK3": {"target": "T6, ELK3 (Homo sapiens, UniProt P41970 1-407)", "T6 sequence": "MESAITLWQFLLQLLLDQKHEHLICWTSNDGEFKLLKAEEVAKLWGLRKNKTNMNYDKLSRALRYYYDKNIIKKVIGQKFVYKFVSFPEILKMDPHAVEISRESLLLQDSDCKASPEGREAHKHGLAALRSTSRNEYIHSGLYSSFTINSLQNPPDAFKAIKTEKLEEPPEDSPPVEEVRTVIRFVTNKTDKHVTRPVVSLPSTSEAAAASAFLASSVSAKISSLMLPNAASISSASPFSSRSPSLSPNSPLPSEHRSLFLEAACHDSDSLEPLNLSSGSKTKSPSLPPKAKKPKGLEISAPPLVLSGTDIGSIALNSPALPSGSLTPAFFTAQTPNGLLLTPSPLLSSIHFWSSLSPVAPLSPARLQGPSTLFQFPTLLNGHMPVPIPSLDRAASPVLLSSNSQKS", "how_it_was_run": "as §1"}}, "data": [{"sequence": "ATAAAC", "values": [{"measurement": "binding signal", "setting": "FLI1", "result": "1.22 fold enrichment (6-mer frequency, TF over GST control)"}, {"measurement": "binding signal", "setting": "ELK1", "result": "1.16 fold enrichment (6-mer frequency, TF over GST control)"}, {"measurement": "binding signal", "setting": "GABPA", "result": "1.11 fold enrichment (6-mer frequency, TF over GST control)"}, {"measurement": "binding signal", "setting": "ERG", "result": "1.11 fold enrichment (6-mer frequency, TF over GST control)"}, {"measurement": "binding signal", "setting": "ELF1", "result": "1.14 fold enrichment (6-mer frequency, TF over GST control)"}, {"measurement": "binding signal", "setting": "EHF", "result": "1.07 fold enrichment (6-mer frequency, TF over GST control)"}, {"measurement": "binding signal", "setting": "SPI1", "result": "1.14 fold enrichment (6-mer frequency, TF over GST control)"}, {"measurement": "binding signal", "setting": "SPIB", "result": "1.19 fold enrichment (6-mer frequency, TF over GST control)"}, {"measurement": "binding signal", "setting": "ELK3", "result": "1.14 fold enrichment (6-mer frequency, TF over GST control)"}]}]}
